Experimental data as given in the supplement of paper PMC11417369.
Over roughly 25,000 sequences, “ln(normalized median fluorescence intensity)” has its median near 9.3; the highest 2% begin near 10. The sample as a whole holds a higher share of the highest values than the screen did.

The sequences below were run on PF3D7_0420300 AP2 domain 1 (GST-tagged) (assay: gcPBM binding intensity (ln(normalized median fluorescence intensity)); higher = stronger DNA binding).
How it was run: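 DNA-binding domains from P. falciparum, fused to GST and produced in E. coli, were put on an Agilent 4 × 180k double-stranded probe array for 1 h in 1× PBS holding 1% milk, 0.2 mg/ml BSA, 0.5% salmon testes DNA and 0.03% Triton X-100. Probes were primer-extended, 36 bp long and drawn from intergenic genomic regions, with negative controls included. After Alexa488 anti-GST antibody detection and a 488 nm scan, binding intensity was set as the highest Masliner-normalised natural-log median intensity across replicate spots of either probe orientation.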

| Sequence | gcPBM binding intensity (ln) |
| --- | --- |
| TATAAATATACACCCACACACATATATATATATATA [CACACA_site3745] | 9.66 |
| TGGAGGTCAGTTCACAGTACCCAGAAACTCTACGAG [XGTACX_site2007] | 8.76 |
| TTTATTTAATTCATTGCATGTAATTTTTGTGTCCAC [TGCATGCA_site677] | 9.21 |
| TATAAATATACACCCACACACATATATAAATAAATA [CACACA_site7717] | 9.89 |
| ATAGTAATAGAATGATTGCACTTAAATTTTCCCTCT | 9.19 |
| AGAGTATATAAAGTAACACACAATAAAATAAAATAA [CACACA_site2328] | 9.82 |
| TACATACACAGACACACACACATATAAATATAAATA [CACACA_site7641] | 9.95 |
| ATAATCCTTAAACACACACACACACTAATAAATAAA [CACACA_site8052] | 10.2 |
| TAAAATATGGAAATCACACATTTATTAAAATATATA [CACACA_site4623] | 9.13 |
| AATTAACCGTGACACACACACATATAAATATAAATA [CACACA_site7790] | 9.86 |
| ATAATAATATAAAAATGTACATATATTTATAATTGT [XGTACX_site3429] | 9.23 |
| AATATTTCTATATGAACATGCAATGTATCTTTTTAT [TGCATGCA_site738] | 9.13 |
| ACATATAAAATATATACACACATATAAATACATTAA [CACACA_site3867] | 9.75 |
| AAATAAAAAACAGTGGCACACATTATGTATCCACCT [CACACA_site3756] | 9.32 |
| TTAATTATATTATGCACACACAATTGGAAAAAAAAT [CACACA_site1958] | 9.64 |
| TGGGAATAAAAACACACACACACACCGATATATATA [CACACA_site5875] | 10.3 |
| TATACATAGAAACACACACACATAAATAAATATATA [CACACA_site1342] | 10.1 |
| ATAAATACTAAAAATGAAATATAGAAAATAGCAATA [CACACA_negctrl_site501] | 9.61 |
| AATAAATATATAAATACACACAAACATACATATATA [CACACA_site9340] | 9.96 |
| AAGAGAAATGGGCACACACACACATATTATATATAT [CACACA_site1531] | 10.1 |
| TATACATACATACATACACACACACCGATATATATA [CACACA_site7896] | 10.1 |
| AGAGATATAAGAAAAGCACACACACCCAAAAAAAAA [CACACA_site8917] | 9.92 |

| Sequence | gcPBM binding intensity (ln) |
| --- | --- |
| TAAAAAAAAACAGAAACACACATTATTCATATATAT [CACACA_site2049] | 9.77 |
| GTTTCCTTAATATTCACACACATATCTATAATATAT [CACACA_site6959] | 9.87 |
| TATATATATATACATACATGCATATATATATATATA [TGCATGCA_site513] | 9 |
| GTTTTCTAGTGGGGGTGTACATATTTATATTTAATA [XGTACX_site8378] | 10.2 |
| TAAATACAGAAACACACACACAAATATATACATACA [CACACA_site2880] | 10.1 |
| GAGTAAAAATTAAAATGTACATATTATATATATTTA [XGTACX_site1319] | 9.09 |
| TTGTTTTGCTAAAAATGTACTCTATATAAAAGCTTT [XGTACX_site4027] | 8.98 |
| AAAAAAAAAAAATACACACAAACACAAATTAAATAA [CACACA_site3809] | 9.88 |
| TAAATATCAAGACACACACACAAAAGTGAATAAATA [CACACA_site7723] | 9.9 |
| ATAAAAAGGAGACACACACACACACGCATATTTATA [CACACA_site6551] | 10.3 |
| TATTAATACAGACACACACACACACTAATTAAAATA [CACACA_site7967] | 10.1 |
| CAAATACATGGACACACACACATATACAGATATATA [CACACA_site5854] | 10 |
| ACCTACATAACATACACACGCATATATATAATTTTA [CACACA_site2847] | 9.64 |
| AAAATTGTTATTTTATGTACTTATATTTATTTATTT [XGTACX_site3478] | 9.53 |
| AATAATAAACACAATCAAATAAAATATGAAATATAA [GTGCAC_negctrl_site307] | 9.46 |
| TTTTTTTTTTTTTTTTGTACATAATAAATGTTCTTA [XGTACX_site6754] | 8.64 |
| TTTATTTTCCAAAGGGTGCACATAGTTGAAACGATA | 9.2 |
| TAATAATAGTAAATATGTACATATATATATATATAG [XGTACX_site4602] | 9.26 |
| ATATTATTTTAAAGTACACACATATATTGATATATA [CACACA_site7153] | 9.39 |
| TATATATAGAAACACACACACACATATATATATATT [CACACA_site2539] | 10.1 |
| GTTACACCAACAAACACACACACACCCACCCACAAA [CACACA_site2427] | 10.2 |
| TGTTGTAAATTAAAGACATGCACGTGAGAAAATATA [TGCATGCA_site285] | 9.51 |
